Where “and” joins values, the source holds several entries; their conditions need not be identical. Identical values can stand only once. Results filed as inconclusive are left out. Where a call stands in place of a potency, no number is given. More than one record can exist for a structure, and the calls need not agree. Calls of active or inactive are those of the source. The call rests on the fitted dose curve; in most records, active means well fitted curve in the direction sought with a large enough effect in the repeat runs; inconclusive means weak or mixed curves; inactive means no such curve, though single readings can be large; an effect the other way counts as inactive or inconclusive.
Key:
[1] = A CellTox Green Cytotoxicity Assay to monitor cytotoxicity in HEK293 cells - 40 hour (AID 1224871); further: nearly all actives have a fitted effect of over 45% in size; further: potency means the concentration at half of the fitted maximal effect
How it was run: (§1)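 HEK293 cells, 600/well, were preincubated 5 hours and then exposed to compounds at 37 C for up to 40 hours. A cell-impermeant cyanine dye staining dead-cell DNA was read by fluorescence at 0, 8, 16, 24, 32 and 40 h time points.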

[2] = qHTS RealTime-Glo MT Cell Viability Assay in HEK293 cells - 16 hour (AID 1224872); further: nearly all actives have a fitted effect of over 50% in size; further: potency means the concentration at half of the fitted maximal effect
How it was run: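 Homogeneous bioluminescent viability format in HEK293 cells (600 cells/well). Following 5 h at 37 C/5% CO2, 23 nL compound was pintooled; the signal was measured repeatedly during 40 h incubation.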

[3] = qHTS RealTime-Glo MT Cell Viability Assay in HepG2 cells - 8 hour (AID 1224873); further: nearly all actives have a fitted effect of over 55% in size
How it was run: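 Real-time viability: cells seeded at 600 per well together with NanoLuc and cell-permeant prosubstrate, compounds added after 5 h incubation. Luminescence tracked at 0, 8, 16, 24, 32 and 40 h of exposure.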

[4] = qHTS RealTime-Glo MT Cell Viability Assay in HEK293 cells - 40 hour (AID 1224874); conditions: RealTime-Glo luminescence; max response: stronger effect = lower value; further: nearly all actives have a fitted effect of over 50% in size; further: potency means the concentration at half of the fitted maximal effect
How it was run: (§2)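 600 cells/well were plated with the nonlytic NanoLuc/prosubstrate reagent, pre-incubated 5 h, then given 23 nL of compound in DMSO. Incubation at 37 C for 40 h, with luminescence from viable-cell-reduced substrate read repeatedly from 0 h.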

[5] = A CellTox Green Cytotoxicity Assay to monitor cytotoxicity in HEK293 cells - 24 hour (AID 1224875); further: nearly all actives have a fitted effect of over 45% in size; further: potency means the concentration at half of the fitted maximal effect
How it was run: as §1

[6] = A CellTox Green Cytotoxicity Assay to monitor cytotoxicity in HepG2 cells - 16 hour (AID 1224876); further: nearly all actives have a fitted effect of over 45% in size; further: potency means the concentration at half of the fitted maximal effect
How it was run: (§3)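 HepG2 cells, 600/well, preincubated 5 h with CellTox Green dye, then exposed to Tox21 compounds in DMSO at 37 C for up to 40 h. Dead-cell DNA fluorescence read at the indicated time point.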

[7] = qHTS RealTime-Glo MT Cell Viability Assay in HepG2 cells - 32 hour (AID 1224877); further: nearly all actives have a fitted effect of over 55% in size
How it was run: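 Cell number in HepG2 cultures estimated from NanoLuc luminescence generated by metabolic reduction of a prosubstrate by living cells. The homogeneous, nonlytic format allowed repeated reads at 0, 8, 16, 24, 32 and 40 h of compound exposure.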

[8] = A CellTox Green Cytotoxicity Assay to monitor cytotoxicity in HepG2 cells - 24 hour (AID 1224878); further: nearly all actives have a fitted effect of over 45% in size; further: potency means the concentration at half of the fitted maximal effect
How it was run: as §3

[9] = A CellTox Green Cytotoxicity Assay to monitor cytotoxicity in HepG2 cells - 40 hour (AID 1224879); further: nearly all actives have a fitted effect of over 40% in size; further: potency means the concentration at half of the fitted maximal effect
How it was run: as §3

[10] = qHTS RealTime-Glo MT Cell Viability Assay in HEK293 cells - 0 hour (AID 1224880)
How it was run: as §2

Compound	Potency [1]	Potency [2]	Potency [3]	max response [4]	Potency [5]	Potency [6]	Potency [7]	Potency [8]	Potency [9]	Potency [10]	Potency [4]
Cc1cc(C)cc(C)c1	inactive	inactive	inactive	1.65% (inactive) and -3.48% (inactive)	inactive	inactive	inactive	inactive	inactive	inactive	
c1nc[nH]n1	inactive	inactive	inactive	-1.48% (inactive) and 17.9% (inactive)	inactive	inactive	inactive	inactive	inactive		
CCOc1cc(C=O)ccc1O	inactive	inactive	inactive	4.96% (inactive) and 4.75% (inactive)	inactive	inactive	inactive	inactive	inactive		
CNC(=O)Oc1cccc2c1OC(C)(C)O2	inactive	inactive	inactive	-0.755% (inactive) and 5.29% (inactive)	inactive	inactive	inactive	inactive	inactive	inactive	
CCCCNC(=O)n1c(NC(=O)OC)nc2ccccc21	inactive	inactive	inactive		inactive	inactive	inactive	inactive	7.72 µM (active) and 11 µM (active)	inactive	6.88 µM (active)
O=C(O)CC[N+](=O)[O-]	inactive	inactive	inactive	0.345% (inactive) and -3.12% (inactive)	inactive	inactive	inactive	inactive	inactive		
COc1ccc(C=O)cc1	inactive	inactive	inactive	7.64% (inactive) and 1.9% (inactive)	inactive	inactive	inactive	inactive	inactive	inactive	
Nn1cnnc1	inactive	inactive	inactive	-2.23% (inactive) and 1.89% (inactive)	inactive	inactive	inactive	inactive	inactive	inactive	
C=CC(=O)OCCO	inactive	inactive	inactive	4.73% (inactive) and 14.7% (inactive)	inactive	inactive	inactive	inactive	inactive		
CCC(=O)O[C@H]1CC[C@H]2[C@@H]3CCC4=CC(=O)CC[C@]4(C)[C@H]3CC[C@]12C	19.5 µM (active) and 21.3 µM (active)	21.9 µM (active) and 23.9 µM (active)	inactive		19.5 µM (active) and 5.35 µM (active)	38.9 µM (active)	inactive	43.6 µM (active)	49 µM (active) and inactive		19.5 µM (active) and 23.9 µM (active)
CCCCCCOC(=O)c1ccccc1C(=O)OCCCCCC	inactive	inactive	inactive	-22.3% (inactive)	inactive	inactive	inactive	inactive	inactive		
CCCCOCCOP(=O)(OCCOCCCC)OCCOCCCC	inactive	inactive	inactive	-16.9% (inactive)	inactive	inactive	inactive				
CCN(N=O)C(N)=O	inactive	inactive	inactive	4.37% (inactive) and -1.44% (inactive)	inactive	inactive	inactive	inactive	inactive	inactive	
Cc1ccccc1[N+](=O)[O-]	inactive	inactive	inactive	1.02% (inactive) and 16.9% (inactive)	inactive	inactive	inactive	inactive	inactive	inactive	
O=C(CCl)c1ccccc1	inactive and 54.9 µM (active)	inactive and 49 µM (active)	inactive	-7.31% (inactive)		inactive	inactive	inactive	inactive		43.6 µM (active)
CCCCN(CC)c1c([N+](=O)[O-])cc(C(F)(F)F)cc1[N+](=O)[O-]	inactive	inactive	inactive	-1.03% (inactive) and 20.2% (inactive)	inactive	inactive	inactive	inactive	inactive	inactive	
CCc1cccc(CC)c1N(COC)C(=O)CCl	inactive	inactive	inactive	-25.5% (inactive)	inactive	inactive	inactive	inactive	inactive	inactive	
CCCCCCCCC(=O)NCc1ccc(O)c(OC)c1	inactive	inactive	inactive	8.1% (inactive) and -1.04% (inactive)	inactive	inactive	inactive	inactive	inactive		
O=P(Oc1ccccc1)(Oc1ccccc1)Oc1ccccc1	inactive	inactive	inactive	-17.9% (inactive) and -13.8% (inactive)	inactive	inactive	inactive	inactive	inactive		

Compound	Potency [1]	Potency [2]	Potency [3]	max response [4]	Potency [5]	Potency [6]	Potency [7]	Potency [8]	Potency [9]	Potency [10]	Potency [4]
CC(C)c1ccc(CO)cc1	inactive	inactive	inactive	0.21% (inactive) and 0.88% (inactive)	inactive	inactive	inactive	inactive	inactive		
CCCCN(CCCC)N=O	inactive	inactive	inactive	-0.0622% (inactive) and 14.1% (inactive)	inactive	inactive	inactive	inactive	inactive	inactive	
NC(=S)Nc1ccccc1	49.8 µM (active) and inactive	inactive	inactive	-2.05% (inactive)		49.8 µM (active) and inactive	inactive	49.8 µM (active) and inactive	55.9 µM (active) and inactive	inactive	4.98 µM (active)
COc1ccc(C(CN(C)C)C2(O)CCCCC2)cc1 (stereo not drawn)	inactive	inactive	inactive	-15.6% (inactive) and -9.44% (inactive)	inactive	inactive	inactive	inactive	inactive		
NNC(=S)NN	inactive	inactive	inactive	7.14% (inactive) and 10.3% (inactive)	inactive	inactive	inactive	inactive	inactive		
c1cc(OCC2CO2)ccc1Cc1ccc(OCC2CO2)cc1 (stereo not drawn)	inactive	inactive	inactive	-28.4% (inactive)	inactive	inactive	inactive	inactive	inactive	inactive	
COP(=S)(OC)Oc1cc(Cl)c(Cl)cc1Cl	inactive	inactive	inactive	-10.5% (inactive) and -1.54% (inactive)	inactive	inactive	inactive	inactive	inactive	inactive	
CCCCCCCCOC(=O)c1ccccc1C(=O)OCCCCCCCC	inactive	inactive	inactive	2.33% (inactive) and -2.33% (inactive)	inactive	inactive	inactive	inactive	inactive		
N#CC(Br)Br	inactive	inactive	inactive	-17% (inactive) and 1.39% (inactive)	inactive	inactive	inactive	inactive	inactive	inactive	
O=C(O)C(F)(F)C(F)(F)C(F)(F)C(F)(F)C(F)(F)C(F)(F)C(F)(F)F	inactive	inactive	inactive	-9.47% (inactive) and 7.44% (inactive)	inactive	inactive	inactive	inactive	inactive		
Nc1ccc(-c2ccccc2)cc1	inactive	10 µM (active) and inactive	inactive	-19.4% (inactive)		inactive	inactive	inactive	inactive	inactive	10 µM (active)
O=[N+]([O-])c1cccc2ccccc12	inactive	inactive	inactive	3.63% (inactive) and 7.21% (inactive)	inactive	inactive	inactive	inactive	inactive		
Nc1ccc(Cl)c(Cl)c1	inactive	inactive	inactive	0.648% (inactive)	inactive	inactive	inactive	inactive	inactive		
Nc1ccc(-c2ccc(N)c(N)c2)cc1N	inactive	inactive	inactive	10% (inactive)	inactive	inactive	inactive	inactive	inactive	inactive	
COP(=S)(OC)Oc1ccc([N+](=O)[O-])cc1	inactive	inactive	inactive	-19% (inactive) and -8.77% (inactive)	inactive	inactive	inactive	inactive	inactive		
CCC(C)c1cc([N+](=O)[O-])cc([N+](=O)[O-])c1O (stereo not drawn)	inactive	inactive	inactive	5.87% (inactive)	inactive	inactive	inactive	inactive	inactive		
CCOCN(C(=O)CCl)c1c(C)cccc1CC	inactive	inactive	inactive	-23.6% (inactive) and -0.0681% (inactive)	inactive	inactive	inactive	inactive	inactive	inactive	
CCN(CC)N=O	inactive	inactive	inactive	-2.46% (inactive) and 23.7% (inactive)	inactive	inactive	inactive	inactive	inactive		

From PubChem BioAssay (Tox21)
